The results in this text go back to PubChem BioAssay (EPA / NIEHS).

Molecules are shown by their SMILES. Values joined by “and” are separate entries in the source; they are usually repeats but may differ in a detail not shown here. Identical values can stand only once. Records with an inconclusive call do not appear. Where a structure was tested more than once in an assay, its records may differ in their call. Active and inactive are the calls of the source. How the source made its calls: active means hit-call score of the fitted dose curve at least 0.9, where 1 is the maximum; inconclusive means response in the unintended direction; inactive means score below 0.9.

The target in assay [1] is rat Constitutive Nitric Oxide Synthase (CNOS), Nos1 (gene 24598) (UniProt P29476). As to the kind of experiment: NVS_ENZ_rCNOS: NovaScreen (NVS) Enzymatic Assay for rat Constitutive Nitric Oxide Synthase (CNOS) (AID 2283236). Summed up:
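Single 25 uM duplicate screen, then concentration series to 50 uM for chemicals meeting threshold. Rat brain membrane-derived CNOS activity detected radiometrically by filtration and scintillation counting, 1 h after compound addition; DMSO as baseline.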

For assay [2], the system named is rat Monoamine Oxidase, MAO-A, Central (MAOAC), gene 29253. The assay can be described thus: NVS_ENZ_rMAOAC: NovaScreen (NVS) Enzymatic Assay for rat Monoamine Oxidase, MAO-A, Central (MAOAC) (AID 2283243).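 Further: potency refers to inhibition seen as signal drop below DMSO baseline.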 Summed up: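 Lysate-based radiometric enzyme assay using rat brain tissue; 1.5 h treatment; 25 uM single-point duplicate screen, concentration-response follow-up; loss of signal versus DMSO.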

Assay [3] has as its target human Serotonin, 5-Hydroxytryptamine Receptor 5A (5HT5A), HTR5A (gene 3361) (UniProt P47898). As to the kind of experiment: NVS_GPCR_h5HT5A: NovaScreen (NVS) G Protein-Coupled Receptor Assay for human Serotonin, 5-Hydroxytryptamine Receptor 5A (5HT5A) (AID 2283251). Summed up:
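Membranes from HEK293 cells, radioligand binding read by filtration and scintillation after 1 h. Single-concentration duplicate testing at 25 uM, then concentration-response for actives; positive-direction fitting relative to DMSO.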

The target in assay [4] is guinea pig Opioid, Kappa 1 Receptor (OpiateK), OPRK1 (gene 100135587) (UniProt P41144). The assay can be described thus: NVS_GPCR_gOpiateK: NovaScreen (NVS) G Protein-Coupled Receptor Assay for guinea pig Opioid, Kappa 1 Receptor (OpiateK) (AID 2283252).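 Further: active means reduced radioligand binding relative to DMSO.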 In short, it runs like this: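 Radioligand binding to kappa opioid receptor in guinea pig cerebellar membranes, read by filtration and scintillation at 2 h. Compounds first tested in duplicate at 25 uM, then actives in concentration series; signal loss fitted against DMSO.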

Assay [5] has as its target human Serotonin, 5-Hydroxytryptamine Receptor 7 (5HT7), HTR7 (gene 3363) (UniProt P34969). The assay can be described thus: NVS_GPCR_h5HT7: NovaScreen (NVS) G Protein-Coupled Receptor Assay for human Serotonin, 5-Hydroxytryptamine Receptor 7 (5HT7) (AID 2283255).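 Further: hits reduce specific radioligand binding relative to DMSO.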 Summed up:
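Filter-bound radioactivity counted after 1 h, with loss of specific radioligand binding fitted against DMSO. Membrane protein came from CHO cells expressing human 5HT7. Chemicals were tested first at 25 uM in duplicate, then in concentration series if active.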

For assay [6], the target named is rat Monoamine Oxidase, MAO-B, Peripheral (MAOBP), Maob (gene 25750) (UniProt P19643). The assay can be described thus: NVS_ENZ_rMAOBP: NovaScreen (NVS) Enzymatic Assay for rat Monoamine Oxidase, MAO-B, Peripheral (MAOBP) (AID 2283242). As to the method: NVS_ENZ_rMAOBP is a biochemical, single-readout assay that uses extracted gene-proteins from Rat brain in a tissue-based cell-free assay. Measurements were taken 1.17 hours after chemical dosing in a 96-well plate.NVS_ENZ_rMAOBP is one of one assay component(s) measured or calculated from the NVS_ENZ_rMAOBP assay. It is designed to make measurements of enzyme activity, a form of enzyme reporter, as detected with scintillation counting signals by Lysate-based radiodetection technology.Data from the assay component NVS_ENZ_rMAOBP was analyzed into 1 assay endpoint. This assay endpoint, NVS_ENZ_rMAOBP, was analyzed in the positive analysis fitting direction relative to DMSO as the negative control and baseline of activity. Using a type of enzyme reporter, loss-of-signal activity can be used to understand changes in the enzymatic activity as they relate to the gene Maob. Furthermore, this assay endpoint can be referred to as a primary readout, because this assay has produced multiple assay endpoints where this one serves a enzymatic activity function. To generalize the intended target to other relatable targets, this assay endpoint is annotated to the oxidoreductase intended target family, where the subfamily is monoamine oxidase.
Binding assays used specific radioligands (tritiated, iodinated) with non-radioactive competitive displacement ligands in agonist or antagonist protocols (as indicated) and various reference compounds and inhibitors to titrate specific binding to receptors and transporters. Most enzyme assays (CYPs, kinases, phosphatases, proteases, HDACs) used recombinant protein and specific substrates (fluorescence mostly, some colorimetric and radioactive) and inhibitors, followed by a biochemical separation of substrate and product. All assays for the biochemical HTS were initially run in duplicate at a single concentration (10 uM for CYP450 assays and 25 uM for all others). […]

Assay [7] has as its system guinea pig Muscarinic, Peripheral (Mperiperal) Receptor, Non-selective Binding, gene 100379235. As to the kind of experiment: NVS_GPCR_gMPeripheral_NonSelective: NovaScreen (NVS) G Protein-Coupled Receptor Assay for guinea pig Muscarinic, Peripheral (Mperiperal) Receptor, Non-selective Binding (AID 2283250). In short, it runs like this: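 Screened in duplicate at 25 uM, hits retested in concentration series to 50 uM max, using bladder membrane radioligand displacement from guinea pig. Filtration and scintillation counting 1 h post-dose, fitted relative to DMSO.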

Assay [8] addresses human Serotonin, 5-Hydroxytryptamine Receptor 6 (5HT6), HTR6 (gene 3362) (UniProt P50406). The assay can be described thus: NVS_GPCR_h5HT6: NovaScreen (NVS) G Protein-Coupled Receptor Assay for human Serotonin, 5-Hydroxytryptamine Receptor 6 (5HT6) (AID 2283253). Summed up:
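Filter scintillation counting of radioligand displacement from HEK293-expressed 5HT6, 1 hour post-dose, with loss of signal relative to DMSO. Single 25 uM duplicates first, with concentration series for confirmation.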

Assay [9] addresses rat Monoamine Oxidase, MAO-B, Central (MAOBC), Maob (gene 25750) (UniProt P19643). The assay can be described thus: NVS_ENZ_rMAOBC: NovaScreen (NVS) Enzymatic Assay for rat Monoamine Oxidase, MAO-B, Central (MAOBC) (AID 2283238). In short, it runs like this: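 Actives from a duplicate 25 uM screen went on to singleton concentration-response with a 50 uM maximum. Enzyme source was rat brain tissue MAO-B, assayed cell-free. Radiolabelled product was counted by scintillation 1.17 h post-dose, with signal loss relative to DMSO.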

The target in assay [10] is sheep Cyclooxygenase-1 (Cox1), PTGS1 (gene 443551) (UniProt P05979). As to the kind of experiment: NVS_ENZ_oCOX1: NovaScreen (NVS) Enzymatic Assay for sheep Cyclooxygenase-1 (Cox1) (AID 2283239).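 Further: actives reduce cyclooxygenase activity so potencies are for inhibitors.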 Summed up: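 Colorimetric enzyme readout using sheep seminal-vesicle cyclooxygenase-1, measured 0.66 h post-dosing. Single-concentration duplicates at 25 uM first, then concentration series for actives, with DMSO as baseline and plate controls.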

The subject of assay [11] is guinea pig Leukotriene B4 Receptor (LTB4), gene 100379538. As to the kind of experiment: NVS_GPCR_gLTB4: NovaScreen (NVS) G Protein-Coupled Receptor Assay for guinea pig Leukotriene B4 Receptor (LTB4) (AID 2283247). In short, it runs like this: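 Membranes from guinea pig spleen incubated 2 h with radioligand and compound; bound counts measured by filtration and scintillation. Screened first at 25 uM in duplicate, then actives titrated to a 50 uM top concentration relative to DMSO.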

For assay [12], the target named is guinea pig Leukotriene D4 Receptor (LTD4), CYSLTR1 (gene 100135514) (UniProt Q2NNR5). As to the kind of experiment: NVS_GPCR_gLTD4: NovaScreen (NVS) G Protein-Coupled Receptor Assay for guinea pig Leukotriene D4 Receptor (LTD4) (AID 2283248). Summed up: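 Guinea pig lung membrane preparation; bound radioligand measured by filter scintillation after 1 h, loss of signal versus DMSO marking displacement. Compounds tested at 25 uM in duplicate, hits retested to max 50 uM.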

Assay [13] concerns the target rat Acetylcholinesterase (AChE), Ache (gene 83817) (UniProt P37136). The assay can be described thus: NVS_ENZ_rAChE: NovaScreen (NVS) Enzymatic Assay for rat Acetylcholinesterase (AChE) (AID 2283233). Summed up:
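Compounds first screened at 25 uM in duplicate, then those passing threshold tested in concentration series up to 50 uM, against AChE from rat brain membranes. Enzyme activity read by absorbance at 0.33 h; inhibition scored versus DMSO.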

Assay [14] deals with rat Monoamine Oxidase, MAO-A, Peripheral (MAOAP), gene 29253. The assay can be described thus: NVS_ENZ_rMAOAP: NovaScreen (NVS) Enzymatic Assay for rat Monoamine Oxidase, MAO-A, Peripheral (MAOAP) (AID 2283237). Summed up:
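Scintillation counting tracked MAO-A activity in a cell-free rat liver mitochondrial membrane prep, read 1.17 hours after compound addition. Single-point duplicate testing at 25 uM preceded concentration-response follow-up; activity was fitted relative to DMSO.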

Assay [15] relates to bovine Angiotensin II Receptor Type 2 (AT2), gene 407157. As to the kind of experiment: NVS_GPCR_bAT2: NovaScreen (NVS) G Protein-Coupled Receptor Assay for bovine Angiotensin II Receptor Type 2 (AT2) (AID 2283240). Summed up: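 Radioligand displacement on bovine cerebellar membranes, 1 hour incubation, filter-based scintillation counting; loss of signal vs DMSO. Duplicate single-point screen at 25 uM, then concentration-response to 50 uM maximum.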

Assay [16] can be described thus: NVS_GPCR_bNPY_NonSelective: NovaScreen (NVS) G Protein-Coupled Receptor Assay for bovine Neuropeptide Y (NPY) Receptor, Non-selective Binding (AID 2283245). In short, it runs like this: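 Displacement of radioligand from bovine hippocampal membrane receptors, read by filtration and scintillation counting after 1 hour. Concentration-response to a top of 50 uM followed a 25 uM duplicate primary screen. Loss of signal versus DMSO.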

Sequence of guinea pig Leukotriene D4 Receptor (LTD4), CYSLTR1 (gene 100135514) (Q2NNR5 whole entry, looked up): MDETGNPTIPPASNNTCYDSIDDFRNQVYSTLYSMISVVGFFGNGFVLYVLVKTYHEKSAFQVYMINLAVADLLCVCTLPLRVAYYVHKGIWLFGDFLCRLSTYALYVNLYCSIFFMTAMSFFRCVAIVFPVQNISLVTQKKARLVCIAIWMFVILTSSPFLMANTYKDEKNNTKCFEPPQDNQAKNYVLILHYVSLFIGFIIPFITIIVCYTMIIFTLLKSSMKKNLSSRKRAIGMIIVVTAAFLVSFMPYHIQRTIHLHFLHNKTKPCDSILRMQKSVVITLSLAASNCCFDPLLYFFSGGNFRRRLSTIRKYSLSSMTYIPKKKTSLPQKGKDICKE
Sequence of human Serotonin, 5-Hydroxytryptamine Receptor 6 (5HT6), HTR6 (gene 3362) (P50406 whole entry, looked up): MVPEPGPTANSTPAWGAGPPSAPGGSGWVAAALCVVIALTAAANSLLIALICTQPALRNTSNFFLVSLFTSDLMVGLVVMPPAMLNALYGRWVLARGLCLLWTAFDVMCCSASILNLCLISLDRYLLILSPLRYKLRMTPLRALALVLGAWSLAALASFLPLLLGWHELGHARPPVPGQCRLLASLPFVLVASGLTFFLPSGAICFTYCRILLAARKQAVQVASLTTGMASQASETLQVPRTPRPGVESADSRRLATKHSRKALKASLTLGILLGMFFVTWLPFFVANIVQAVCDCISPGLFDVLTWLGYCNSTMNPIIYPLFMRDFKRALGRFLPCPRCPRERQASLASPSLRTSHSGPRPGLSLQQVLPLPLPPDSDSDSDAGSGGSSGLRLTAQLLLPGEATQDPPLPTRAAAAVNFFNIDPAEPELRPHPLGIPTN
Sequence of sheep Cyclooxygenase-1 (Cox1), PTGS1 (gene 443551) (P05979 whole entry, looked up): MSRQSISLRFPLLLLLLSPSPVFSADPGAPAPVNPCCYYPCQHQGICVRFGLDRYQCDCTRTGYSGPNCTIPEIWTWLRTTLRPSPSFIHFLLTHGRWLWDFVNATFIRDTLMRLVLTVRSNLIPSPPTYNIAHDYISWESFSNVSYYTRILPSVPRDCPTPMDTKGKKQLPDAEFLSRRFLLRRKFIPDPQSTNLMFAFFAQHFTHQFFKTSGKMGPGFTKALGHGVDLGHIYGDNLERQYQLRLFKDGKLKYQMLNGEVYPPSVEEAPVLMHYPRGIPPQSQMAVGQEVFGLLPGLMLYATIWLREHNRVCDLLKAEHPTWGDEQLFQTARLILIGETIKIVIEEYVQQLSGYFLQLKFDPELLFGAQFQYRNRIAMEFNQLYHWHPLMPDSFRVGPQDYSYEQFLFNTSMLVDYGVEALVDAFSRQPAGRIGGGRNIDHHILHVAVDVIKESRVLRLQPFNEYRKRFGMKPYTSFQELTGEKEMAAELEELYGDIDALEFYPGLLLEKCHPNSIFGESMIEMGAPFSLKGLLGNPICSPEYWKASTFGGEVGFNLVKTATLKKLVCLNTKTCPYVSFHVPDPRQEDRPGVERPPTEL
Sequence of human Serotonin, 5-Hydroxytryptamine Receptor 7 (5HT7), HTR7 (gene 3363) (P34969 whole entry, looked up): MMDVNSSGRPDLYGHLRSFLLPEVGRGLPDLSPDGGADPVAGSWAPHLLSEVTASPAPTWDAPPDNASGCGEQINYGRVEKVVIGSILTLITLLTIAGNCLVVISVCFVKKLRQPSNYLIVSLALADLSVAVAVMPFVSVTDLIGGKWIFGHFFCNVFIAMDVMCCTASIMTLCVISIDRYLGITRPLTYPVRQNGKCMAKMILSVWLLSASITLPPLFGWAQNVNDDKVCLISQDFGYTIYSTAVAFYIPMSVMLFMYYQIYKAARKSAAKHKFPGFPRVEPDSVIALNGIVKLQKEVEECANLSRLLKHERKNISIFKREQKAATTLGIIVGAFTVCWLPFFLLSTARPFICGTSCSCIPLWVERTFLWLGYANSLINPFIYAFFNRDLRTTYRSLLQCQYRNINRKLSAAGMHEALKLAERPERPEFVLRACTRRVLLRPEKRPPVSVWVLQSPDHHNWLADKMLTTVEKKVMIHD
Sequence of rat Constitutive Nitric Oxide Synthase (CNOS), Nos1 (gene 24598) (P29476 whole entry, looked up): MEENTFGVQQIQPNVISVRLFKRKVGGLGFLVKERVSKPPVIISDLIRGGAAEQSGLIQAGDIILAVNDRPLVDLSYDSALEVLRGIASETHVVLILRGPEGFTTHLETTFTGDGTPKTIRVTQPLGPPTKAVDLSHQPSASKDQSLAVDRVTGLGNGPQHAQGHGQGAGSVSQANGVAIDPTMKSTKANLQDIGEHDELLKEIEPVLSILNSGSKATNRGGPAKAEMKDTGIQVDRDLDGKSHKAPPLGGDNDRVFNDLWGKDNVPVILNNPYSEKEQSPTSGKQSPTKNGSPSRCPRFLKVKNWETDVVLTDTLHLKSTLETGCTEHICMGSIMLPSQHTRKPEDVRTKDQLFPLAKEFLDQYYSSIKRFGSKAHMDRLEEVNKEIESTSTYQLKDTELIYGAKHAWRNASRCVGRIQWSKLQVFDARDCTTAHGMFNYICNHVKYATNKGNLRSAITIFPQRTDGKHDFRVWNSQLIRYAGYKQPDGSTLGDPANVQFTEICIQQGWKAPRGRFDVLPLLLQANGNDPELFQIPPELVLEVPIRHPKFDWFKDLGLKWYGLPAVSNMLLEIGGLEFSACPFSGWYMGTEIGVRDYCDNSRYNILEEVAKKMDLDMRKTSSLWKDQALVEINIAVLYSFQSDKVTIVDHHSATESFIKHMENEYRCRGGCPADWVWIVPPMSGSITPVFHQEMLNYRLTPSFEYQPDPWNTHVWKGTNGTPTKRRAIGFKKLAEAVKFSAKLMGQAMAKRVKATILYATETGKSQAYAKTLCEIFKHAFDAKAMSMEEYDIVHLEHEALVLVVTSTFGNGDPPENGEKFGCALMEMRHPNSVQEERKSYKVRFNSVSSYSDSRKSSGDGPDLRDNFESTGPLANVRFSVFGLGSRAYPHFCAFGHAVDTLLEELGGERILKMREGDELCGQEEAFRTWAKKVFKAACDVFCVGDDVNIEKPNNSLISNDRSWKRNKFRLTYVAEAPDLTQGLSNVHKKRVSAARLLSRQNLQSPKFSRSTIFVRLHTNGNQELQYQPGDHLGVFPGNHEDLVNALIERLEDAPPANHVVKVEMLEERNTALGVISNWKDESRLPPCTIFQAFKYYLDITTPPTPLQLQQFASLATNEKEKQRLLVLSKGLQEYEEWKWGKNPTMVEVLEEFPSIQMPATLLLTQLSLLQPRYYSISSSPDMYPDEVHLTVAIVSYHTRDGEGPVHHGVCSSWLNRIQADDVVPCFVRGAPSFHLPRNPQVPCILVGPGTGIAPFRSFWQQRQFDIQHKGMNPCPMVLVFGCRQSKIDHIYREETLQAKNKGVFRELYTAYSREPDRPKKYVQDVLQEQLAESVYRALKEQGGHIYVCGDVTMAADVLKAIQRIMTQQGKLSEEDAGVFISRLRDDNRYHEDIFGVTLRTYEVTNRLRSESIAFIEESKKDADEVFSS
Sequence of human Serotonin, 5-Hydroxytryptamine Receptor 5A (5HT5A), HTR5A (gene 3361) (P47898 whole entry, looked up): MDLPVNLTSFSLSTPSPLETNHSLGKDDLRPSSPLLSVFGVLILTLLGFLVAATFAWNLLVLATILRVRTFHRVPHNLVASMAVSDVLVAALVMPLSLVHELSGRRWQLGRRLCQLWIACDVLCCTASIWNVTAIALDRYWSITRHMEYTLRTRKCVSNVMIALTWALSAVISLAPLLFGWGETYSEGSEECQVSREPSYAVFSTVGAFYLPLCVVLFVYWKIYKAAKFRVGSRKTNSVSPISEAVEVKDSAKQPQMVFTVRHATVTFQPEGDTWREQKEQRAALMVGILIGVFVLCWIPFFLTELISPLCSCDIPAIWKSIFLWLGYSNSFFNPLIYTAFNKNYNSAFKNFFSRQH
Sequence of rat Monoamine Oxidase, MAO-B, Central (MAOBC), Maob (gene 25750) (P19643 whole entry, looked up): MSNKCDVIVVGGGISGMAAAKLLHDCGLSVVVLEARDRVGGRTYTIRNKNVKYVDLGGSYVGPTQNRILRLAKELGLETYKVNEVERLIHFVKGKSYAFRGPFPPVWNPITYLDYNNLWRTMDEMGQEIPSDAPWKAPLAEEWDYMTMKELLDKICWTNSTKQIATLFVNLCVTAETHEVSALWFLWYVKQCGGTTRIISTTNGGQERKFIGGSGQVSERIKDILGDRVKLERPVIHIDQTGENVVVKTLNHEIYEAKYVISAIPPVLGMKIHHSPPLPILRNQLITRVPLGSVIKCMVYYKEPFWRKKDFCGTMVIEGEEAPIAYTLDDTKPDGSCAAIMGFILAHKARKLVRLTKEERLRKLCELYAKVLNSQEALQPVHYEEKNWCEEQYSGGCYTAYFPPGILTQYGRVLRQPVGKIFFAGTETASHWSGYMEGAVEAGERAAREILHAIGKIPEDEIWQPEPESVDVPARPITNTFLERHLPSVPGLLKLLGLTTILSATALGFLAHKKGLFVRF
Sequence of rat Acetylcholinesterase (AChE), Ache (gene 83817) (P37136 whole entry, looked up): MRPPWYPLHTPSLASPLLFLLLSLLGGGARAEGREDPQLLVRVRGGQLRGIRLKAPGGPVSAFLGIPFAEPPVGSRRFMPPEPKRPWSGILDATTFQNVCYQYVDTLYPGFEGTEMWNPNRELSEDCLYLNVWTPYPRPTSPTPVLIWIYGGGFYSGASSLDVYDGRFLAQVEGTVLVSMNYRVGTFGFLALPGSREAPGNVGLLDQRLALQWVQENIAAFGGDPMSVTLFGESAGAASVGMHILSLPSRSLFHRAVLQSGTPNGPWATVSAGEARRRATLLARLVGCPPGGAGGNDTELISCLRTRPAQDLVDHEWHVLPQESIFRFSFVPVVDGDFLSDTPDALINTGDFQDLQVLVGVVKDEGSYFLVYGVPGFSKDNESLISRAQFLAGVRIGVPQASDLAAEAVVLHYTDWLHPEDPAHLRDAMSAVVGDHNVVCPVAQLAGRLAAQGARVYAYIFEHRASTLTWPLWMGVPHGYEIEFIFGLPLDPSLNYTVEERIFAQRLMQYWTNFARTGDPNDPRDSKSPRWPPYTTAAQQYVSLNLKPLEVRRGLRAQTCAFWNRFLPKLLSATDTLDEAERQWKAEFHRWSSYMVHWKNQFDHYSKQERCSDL
Sequence of rat Monoamine Oxidase, MAO-B, Peripheral (MAOBP), Maob (gene 25750) (P19643 whole entry, looked up): as the sequence (P19643 whole entry, looked up) above

On to `CCCN(CCOc1c(Cl)cc(Cl)cc1Cl)C(=O)n1ccnc1`, for which the call in assay [1], in assay [3] and in assay [4] was inactive. Moreover, the results for the concentration at half-maximal activity (AC50) in assay [2] and in assay [5] were 8.15 µM (active) and 13.3 µM (active), respectively.
On to `Cc1[nH]c(=O)n(C(C)(C)C)c(=O)c1Cl`, for which the outcome in [1] was inactive.
For `O=C1c2ccccc2C(=O)N1SC(Cl)(Cl)Cl`, the values for the AC50 in [1] and in assay [8] were 2.25 µM (active) and 16.3 µM (active), respectively. The call in assay [6], in [7] and in [3] was inactive.
Turning to `C#CCN1C(=O)COc2cc(F)c(N3C(=O)C4=C(CCCC4)C3=O)cc21`, the concentration at half-maximal activity (AC50) in assay [9] was 25 µM (active); in assay [10], 1.11 µM (active); in assay [2], 6.93 µM (active).
Take `O=S(=O)(O)C(F)(F)C(F)(F)C(F)(F)C(F)(F)C(F)(F)C(F)(F)C(F)(F)C(F)(F)F`: the compound was classed as inactive in assay [10], in assay [11], in assay [12] and in [3]. Also, the AC50 in [11] was 13.1 µM (active) [middle of 4 runs]; in assay [12], 24 µM (active) [middle of 4 runs]; in [3], 35.1 µM (active) and 11.6 µM (active) and 33.8 µM (active); in [8], 32.7 µM (active) and 42.8 µM (active); in assay [5], 6.51 µM (active) and 25 µM (active) and 24 µM (active).
As for `CNC(=O)Oc1cccc(N=CN(C)C)c1`, the concentration at half-maximal activity (AC50) in assay [13] was 12 µM (active). For the same compound, the outcome in assay [14] and in assay [2] was inactive.
For the compound `COC(=O)c1ccccc1S(=O)(=O)NC(=O)N(C)c1nc(C)nc(OC)n1`, the call in [9] was inactive.
Turning to `CC[C@H](C)[C@H]1O[C@]2(C=C[C@@H]1C)C[C@@H]1C[C@@H](C/C=C(\C)[C@@H](O[C@H]3C[C@H](OC)[C@@H](O[C@H]4C[C@H](OC)[C@@H](O)[C@H](C)O4)[C@H](C)O3)[C@@H](C)/C=C/C=C3\CO[C@@H]4[C@H](O)C(C)=C[C@@H](C(=O)O1)[C@]34O)O2` (tested in a mixture with another compound), the compound was called inactive in [15] and in [16]. Further, the figures for the AC50 in assay [12], in [3] and in assay [5] were 25 µM (active), 3.1 µM (active) and 6.77 µM (active), respectively.
Take `COC(=O)c1ccccc1CS(=O)(=O)NC(=O)Nc1nc(OC)cc(OC)n1`: the concentration at half-maximal activity (AC50) in assay [2] is 25 µM (active).
As to `CCCN(CCC)c1c([N+](=O)[O-])cc(C(F)(F)F)cc1[N+](=O)[O-]`, the values for the half-maximal activity concentration (AC50) in assay [10] and in [3] were 12.8 µM (active) and 6.21 µM (active), respectively.
As for `CC(C)(C)C(O)/C(=C\c1ccc(Cl)cc1Cl)n1cncn1` (configuration not stated), the outcome in [3] and in [8] was inactive.
In the case of `COP(=O)(OC)OC=C(Cl)Cl`, the concentration at half-maximal activity (AC50) in assay [13] was 6.37 µM (active). The compound was called inactive in assay [10].
Regarding `O=C(O)C(F)(F)C(F)(F)C(F)(F)C(F)(F)C(F)(F)C(F)(F)C(F)(F)F`, the outcome in assay [10], in assay [12], in [7] and in [3] was inactive. Also, the AC50 in assay [11] was 18.5 µM (active).
As for `COP(=S)(OC)Oc1ccc([N+](=O)[O-])cc1`, the call in assay [13] and in assay [9] was inactive. The AC50 in assay [11] is 10.5 µM (active).

In general, AC50 refers to the concentration at which the activity in the assay is half-maximal.
